Source: PubChem BioAssay (NCATS)
Results filed as inconclusive are left out. Where a call stands in place of a potency, no number is given. Calls of active or inactive are those of the source. Calls come from the whole dose curve; as a rule, active = well fitted cell-killing curve with a large enough effect; inconclusive = small, poorly fitted or top-dose-only effect, or effect the other way; inactive = flat fitted curve, though single readings scatter. Where a SMILES comes first, the peptide text is derived from it. [ ]: non-standard residue; d: D form. ξ: configuration not given here. ξTyr(βOH) = NC(C(=O)O)C(O)c1ccc(O)cc1

test system: Es-2; test: Primary qHTS to identify gynecologic anti-cancer compounds using libraries of approved drugs and bioactive compounds (AID 1345084); settings: Gynecologic cancer cell panel viability, ATPlite luminescence, 48 h; series mostly up to 57.5 µM; note: nearly all actives have a fitted effect of over 55% in size
Outline: (§1)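 Five-point cytotoxicity, 48 h drug exposure at 37 C, 5% CO2, on cells seeded 16 h beforehand. ATP content read by ATPlite luminescence.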
Potency is the fitted concentration of half-maximal effect.

Q: C=C(COC(=O)CC(C)C)C1Cc2cc(C(C)=O)ccc2O1 (centres undefined) was tested. Which Potency did it give?
A: inactive

Q: COc1cc(C2CC(=O)Nc3c2cc(Br)c2ccccc32)cc(OC)c1OC (centres undefined) was tested. Which Potency did it give?
A: inactive

Q: Which Potency does the source give for CCC(C)C(=O)OC[C@H]1O[C@H](O[C@H]2O[C@H](CO)[C@@H](O)[C@H](O)[C@H]2O)[C@H](O)[C@@H](O)[C@@H]1O (some centres undefined) here?
A: inactive

Q: Which Potency does the source give for COC(=O)C1=CO[C@@H](O[C@@H]2O[C@H](CO)[C@@H](O)[C@H](O)[C@H]2O)[C@@H]2[C@@H](C)[C@@H](O)C(O)[C@H]12 (some centres undefined) here?
A: inactive

Q: With CCCC1=CC2=C(CO1)C(=O)C(C)(O)C(OC(=O)c1c(C)cc(OC)cc1O)C2 (centres undefined) as the molecule, how does the Potency read?
A: inactive

Q: With C=C(CC/C=C(\C)C(=O)O)C1(O)CC=C(C)CC1 (centres undefined) as the molecule, how does the Potency read?
A: inactive

Q: COc1ccc(C2(O)c3ccccc3NC(=O)C2OC)cc1 (centres undefined) was tested. Which Potency did it give?
A: inactive

test system: HeLa; test: as above; settings: Gynecologic cancer cell panel viability, ATPlite luminescence, 48 h; series mostly up to 57.5 µM
Outline: as §1

Q: NC1(c2ccc(NC(=O)c3ccnc(-c4cc(C(=O)O)ccn4)c3)cc2)CC1 was tested. Which Potency did it give?
A: inactive

Q: CCCC/C=C\CCCCCc1cc(=O)c2ccccc2n1C was tested. Which Potency did it give?
A: inactive

Q: Which Potency does the source give for COCc1c(O)c(C(=O)O)c(C)c2c1OC(=O)c1c(C)cc(O)c(CO)c1O2 here?
A: inactive

Q: With C/C=C/C=C/C1=C2C(=O)C3(C)C4C(C(=O)CC(O)/C=C/C)=C(O1)C1(C)C2C2(C)OC1(O)C4(C)OC23O (centres undefined) as the molecule, how does the Potency read?
A: inactive

Q: CC12CC(O)C(O)C=C1c1cc(O)cc(O)c1C(=O)O2 (centres undefined) was tested. Which Potency did it give?
A: inactive

Q: With C=C1C2(C)CC3C4(C)C=CC(=O)OC(C)(C)C4CCC3(C)C1(C(=O)OC)C(=O)C(C)(O)C2=O (centres undefined) as the molecule, how does the Potency read?
A: inactive

Q: Which Potency does the source give for CC1(C)[C@H]2C[C@H](C/C=C\CCCC(=O)O)[C@@H](NC(=O)c3csc4ccc(O)cc34)[C@@H]1C2 here?
A: inactive

Q: CC(C)c1ccc2c(c1)CCC1[C@](C)(C(=O)O)CCC[C@]21C (some centres undefined) was tested. Which Potency did it give?
A: inactive

Q: How did the Potency turn out when C[C@@H]1O[C@@H](OC(=O)Cc2ccccc2)[C@H](O)[C@H](O)[C@H]1O was run?
A: inactive

Q: How did the Potency turn out when Cn1cc(-c2c[nH]c3ncnc(N4CCOCC4)c23)cn1 was run?
A: inactive

Q: With CC(C)C1NC(=O)C(CC2(O)c3ccccc3N3C(=O)C(Cc4ccccc4)NC32)NC1=O (centres undefined) as the molecule, how does the Potency read?
A: inactive

Q: For C[C@@]12CC3(S(=O)(=O)O)OC(O1)[C@]1(COC(=O)c4ccccc4)[C@H]3C[C@]21O[C@@H]1O[C@H](CO)[C@@H](O)[C@H](O)[C@H]1O, which Potency is on record?
A: inactive

Q: For CC(C)C1NC(=O)CNC(=O)C2CCCN2C(=O)C(Cc2c[nH]c3ccccc23)NC(=O)CNC(=O)C(C(O)c2ccc(O)cc2)NC(=O)CNC1=O (centres undefined) (cyclo(G[ξTyr(βOH)]GWPGV); configuration not given here), which Potency is on record?
A: inactive

Q: How did the Potency turn out when CC(=C\C(C)O)/C=C(\C)C(=O)CC1CC(CC(N)=O)CC(=O)O1 (centres undefined) was run?
A: inactive

Q: With CC(=O)OCC1=CCC2C(C)(C)CCCC2(C)C12CCC(C)(CC(=O)O)O2 (centres undefined) as the molecule, how does the Potency read?
A: inactive

Q: Which Potency does the source give for C[C@H]1CC[C@H]2[C@@H](C=C[C@@](C)(O)[C@]2(C)C(=O)CCO)C1 here?
A: inactive

Q: How did the Potency turn out when CC1=C(CO)CC(C(C)C2CCC3C4CC=C5CC(OC6OC(COC7OC(CO)C(O)C(O)C7O)C(O)C(O)C6O)CC(O)C5(C)C4CCC23C)OC1=O (centres undefined) was run?
A: inactive

Q: For CC(=O)c1c(C)cccc1O[C@@H]1O[C@H](CO)[C@@H](O)[C@H](O)[C@H]1O, which Potency is on record?
A: inactive

Q: How did the Potency turn out when C/C1=C\CC[C@]2(C)O[C@H]2C(=O)c2c(C)coc2C1 was run?
A: 7.94 µM (active)

Q: Which Potency does the source give for CNc1nc(C)nc(N[C@H]2CCC[C@@H](C(=O)NCc3ccc(C#N)cc3C(F)(F)F)C2)n1 here?
A: inactive

Q: For CC(=O)O[C@@H]1[C@@H](O)[C@H](C)O[C@@H](O[C@H]2[C@@H]3C=CO[C@@H](O[C@@H]4O[C@H](CO)[C@@H](O)[C@H](O)[C@H]4OC(C)=O)[C@@H]3[C@@]3(CO)O[C@@H]23)[C@@H]1OC(=O)/C=C/c1ccc(O)cc1, which Potency is on record?
A: inactive

Q: For CCC1=C(C)C(=O)C(C)CC12C(=O)CCC2C(=O)O (centres undefined), which Potency is on record?
A: inactive

Q: Which Potency does the source give for Nc1ncnc2c1c(COc1cccc(Cl)c1)nn2C1CCOCC1 here?
A: inactive

Q: Which activity change, negative = cytotoxicity does the source give for CC1(C)CC[C@]2(C(=O)O[C@@H]3O[C@H](CO)[C@@H](O)[C@H](O)[C@H]3O)CC[C@]3(C)C(=CCC4[C@@]5(C)CC[C@H](O[C@@H]6O[C@H](C(=O)O)[C@@H](O[C@@H]7O[C@H](CO)[C@@H](O)[C@H](O)[C@H]7O)[C@H](O)[C@H]6O[C@@H]6O[C@H](CO)[C@@H](O)[C@H](O)[C@H]6O)C(C)(C)C5CC[C@]43C)C2C1 (some centres undefined) here?
A: 0.908% [at 11.6 µM] (inactive)

Q: With C=C(C(=O)OC)[C@]12O[C@@](C)(CC[C@@]3(O)/C(=C\C)C(=O)O[C@]3(C)C[C@@H]1OC(=O)C(CO)CN1CCCC1C(=O)O)CC2=O (some centres undefined) as the molecule, how does the Potency read?
A: inactive

Q: How did the Potency turn out when COc1cc(/C=C/C(=O)O[C@H]2[C@@H]3C=CO[C@@H](O[C@@H]4O[C@H](CO)[C@@H](O)[C@H](O)[C@H]4O)[C@@H]3[C@@]3(CO)O[C@@H]23)ccc1O was run?
A: inactive

Q: COC1OC(=O)C2=C1C1(C)CCCC(C)(C)C1CC2O (centres undefined) was tested. Which Potency did it give?
A: inactive

Q: Which Potency does the source give for C/C1=C\CC(C)(C)/C=C/C/C(C(=O)O)=C/CC1 here?
A: inactive

Q: How did the Potency turn out when CC1CCC2(NC1)OC1C(O)C3C4CCC5CC(O[C@@H]6O[C@H](CO)[C@@H](O)[C@H](O)[C@H]6O[C@@H]6O[C@@H](C)[C@H](O)[C@@H](O)[C@H]6O)CCC5(C)C4CCC3(C)C1C2C (some centres undefined) was run?
A: inactive

Q: How did the Potency turn out when O=C(O)/C=C/c1ccc2occc2c1O[C@@H]1O[C@H](CO)[C@@H](O)[C@H](O)[C@H]1O was run?
A: inactive

Q: For C=C(COC(=O)CC(C)C)C1Cc2cc(C(C)=O)ccc2O1 (centres undefined), which Potency is on record?
A: inactive

Q: Which Potency does the source give for COc1cc(C2CC(=O)Nc3c2cc(Br)c2ccccc32)cc(OC)c1OC (centres undefined) here?
A: inactive

Q: Which Potency does the source give for CCC(C)C(=O)OC[C@H]1O[C@H](O[C@H]2O[C@H](CO)[C@@H](O)[C@H](O)[C@H]2O)[C@H](O)[C@@H](O)[C@@H]1O (some centres undefined) here?
A: inactive

Q: For COC(=O)C1=CO[C@@H](O[C@@H]2O[C@H](CO)[C@@H](O)[C@H](O)[C@H]2O)[C@@H]2[C@@H](C)[C@@H](O)C(O)[C@H]12 (some centres undefined), which Potency is on record?
A: inactive

Q: Which Potency does the source give for CCCC1=CC2=C(CO1)C(=O)C(C)(O)C(OC(=O)c1c(C)cc(OC)cc1O)C2 (centres undefined) here?
A: inactive

Q: C=C(CC/C=C(\C)C(=O)O)C1(O)CC=C(C)CC1 (centres undefined) was tested. Which Potency did it give?
A: inactive

Q: For COc1ccc(C2(O)c3ccccc3NC(=O)C2OC)cc1 (centres undefined), which Potency is on record?
A: inactive
